Hits are enriched below; roughly 2.3% of the tested compounds scored in any of these assays.
POLH inh: inhibitors of human DNA polymerase eta; recombinant Pol eta, fluorescent DNA replication assay; Potency, µM (top dose mostly 114 µM), for the others: top-dose activity change, negative = inhibition, most hits filed as inhibitors; Q9Y253; 390,000 tested, 1.2% active; further: on the % scale 0 is the no-effect control and ±100 the full control effect
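Pol eta at 10 nM preincubated with compounds 15 min at room temperature; reaction started with fluorescent substrate (50 nM final) and read kinetically at 0 and 10 min.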
POLI inh: DNA polymerase iota (human) inhibition; Q9UNA4; Pol iota fluorescent replication assay, 10 min; Potency, µM (titrated, usually from 115 µM), for inactives: top-dose activity, negative = inhibition, usual class: inhibitors; 390,000 tested, 1% active
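Fluorescent replication assay read twice, at 0 min and 10 min after adding 50 nM (final) substrate. Enzyme (10 nM) and compounds were first incubated 15 min at room temperature; enzyme-free buffer wells were negative controls.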
WRN helicase inh: inhibitors of human WRN helicase | Q14191 | WRN helicase unwinding, fluorescent forked duplex, kinetic | Potency, µM (series often up to 114 µM), without a hit: at the top dose activity change, negative = inhibition, actives largely listed as inhibitors | 360,000 tested, 0.46% active | AID 651768; further: on the % scale 0 is the no-effect control and ±100 the full control effect; nearly all actives have a fitted effect of over 55% in size
Target sequence (Q14191 whole entry, looked up): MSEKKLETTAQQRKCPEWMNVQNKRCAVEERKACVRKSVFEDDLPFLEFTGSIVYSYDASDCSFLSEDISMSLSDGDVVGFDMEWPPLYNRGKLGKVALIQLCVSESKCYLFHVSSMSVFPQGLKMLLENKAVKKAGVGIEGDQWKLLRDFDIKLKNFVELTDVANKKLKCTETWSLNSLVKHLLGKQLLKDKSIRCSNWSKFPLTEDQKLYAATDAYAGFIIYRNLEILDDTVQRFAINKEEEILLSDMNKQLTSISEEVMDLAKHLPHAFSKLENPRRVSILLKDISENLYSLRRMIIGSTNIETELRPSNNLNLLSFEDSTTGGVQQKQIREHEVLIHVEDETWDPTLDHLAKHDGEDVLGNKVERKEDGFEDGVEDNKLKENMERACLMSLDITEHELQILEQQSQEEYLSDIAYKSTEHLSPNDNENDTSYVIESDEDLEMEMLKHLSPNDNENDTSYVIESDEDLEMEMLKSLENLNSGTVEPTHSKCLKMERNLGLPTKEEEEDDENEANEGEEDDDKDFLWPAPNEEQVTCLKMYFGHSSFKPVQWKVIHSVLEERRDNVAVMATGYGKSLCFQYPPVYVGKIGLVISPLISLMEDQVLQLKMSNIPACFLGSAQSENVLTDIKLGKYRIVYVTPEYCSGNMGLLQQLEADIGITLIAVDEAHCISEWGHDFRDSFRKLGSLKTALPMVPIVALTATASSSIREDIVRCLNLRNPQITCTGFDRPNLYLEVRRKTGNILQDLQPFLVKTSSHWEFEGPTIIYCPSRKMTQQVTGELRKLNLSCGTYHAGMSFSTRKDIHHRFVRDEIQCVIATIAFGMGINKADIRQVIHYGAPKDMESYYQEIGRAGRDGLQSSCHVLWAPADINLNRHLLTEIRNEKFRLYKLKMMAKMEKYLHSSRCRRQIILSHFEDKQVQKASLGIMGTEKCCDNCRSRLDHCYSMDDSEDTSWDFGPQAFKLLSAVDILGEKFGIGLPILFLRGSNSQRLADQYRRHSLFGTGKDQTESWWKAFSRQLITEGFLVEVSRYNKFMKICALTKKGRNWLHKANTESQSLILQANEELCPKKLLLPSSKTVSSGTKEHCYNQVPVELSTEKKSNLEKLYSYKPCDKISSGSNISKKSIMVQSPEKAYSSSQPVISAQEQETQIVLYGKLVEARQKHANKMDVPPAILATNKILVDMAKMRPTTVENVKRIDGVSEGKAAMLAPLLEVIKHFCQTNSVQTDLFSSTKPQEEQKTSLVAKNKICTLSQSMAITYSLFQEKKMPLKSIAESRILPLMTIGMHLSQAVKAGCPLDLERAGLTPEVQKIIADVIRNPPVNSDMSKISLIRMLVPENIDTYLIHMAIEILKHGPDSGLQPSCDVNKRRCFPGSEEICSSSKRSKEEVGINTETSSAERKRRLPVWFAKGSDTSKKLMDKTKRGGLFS
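Enzyme (20 nM final) and test compound sit together 15 min at room temperature before substrate addition. Substrate is a single-forked duplex oligonucleotide (100 nM) labelled with fluorophore and quencher, with 2 mM ATP; helicase unwinding raises red fluorescence, read kinetically.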
POLK inh: inhibitors of human DNA polymerase kappa; Q9UBT6; purified Pol kappa, fluorescent DNA synthesis assay, 10 min; Potency, µM (top dose mostly 107 µM), without a hit: at the highest dose activity, negative = inhibition, most hits filed as inhibitors; 400,000 tested, 0.53% active; further: on the % scale 0 is the no-effect control and ±100 the full control effect
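10 nM Pol kappa was preincubated with compounds for 15 min at room temperature. Reaction started with 50 nM (final) substrate. Fluorescence read kinetically at 0 and 10 min.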
POLB inh: blocks human DNA polymerase beta activity; Potency, µM (series often up to 114 µM), without a hit: at the highest dose activity change, negative = inhibition, hits mostly inhibitors; Pol beta primer extension/strand displacement, fluorescence kinetic; P06746; AID 485314; 340,000 tested, 1.3% active; further: on the % scale 0 is the no-effect control and ±100 the full control effect
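Values derive from four-parameter Hill fits of normalized kinetic data: reads at 0 and 10 min following addition of 50 nM substrate to 10 nM Pol beta preincubated 15 min with compound.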
* hit, by the source's call; ? = inconclusive; . = not tested or not shown; [ ] = remark or other dose. The call rests on the fitted dose curve; in most records, active means well fitted curve in the direction sought with a large enough effect; inconclusive means small, poorly fitted or top-dose-only effect, or another doubt; inactive means no such curve, though single readings can be large; an effect the other way counts as inactive or inconclusive. Potency means the concentration at half of the fitted maximal effect.

SMILES	POLH inh	POLI inh	WRN helicase inh	POLK inh	POLB inh
COc1cc(C2/C(=C(\O)c3ccc4c(c3)CC(C)O4)C(=O)C(=O)N2CC2CCCO2)cc(OC)c1OC (stereo unspecified)	-16%	14%	-23%	-11%	-19%
CCNc1nc(NC(C)C)nc(Nn2cnnc2)n1	-9%	118%	1%	10%	35µM*
COc1ccc2[nH]c(=O)c(C(=O)O)cc2c1	-22%	103%	-1%	1%	?
Nc1c(N(CCC2=CCCCC2)C(=O)c2ccccc2F)c(=O)[nH]c(=O)n1Cc1ccccc1	-10%	79µM*	5%[11.6 µM]	-16%	.
Cc1ccccc1NC(=O)Cn1nnc(C(=O)NCCc2ccccc2)c1N	-18%	-11%	.	-7%	14µM*
O=C(NCCSCc1ccco1)c1ccc(=O)[nH]c1	-20%	50µM*	-6%[11.6 µM]	-38%	-7%
COc1ccc(Cl)cc1NC(=O)Cn1cc(S(=O)(=O)Cc2cccc(Cl)c2)c2ccccc21	-21%	5%	.	-2%	-28%
COc1ccc(-n2nc(C(=O)NCC(=O)Nc3cccc(Cl)c3)c3ccccc3c2=O)cc1OC	?	48%	-3%	3%	25µM*
O=C(N/N=C/C=C/c1ccco1)/C(=C/c1ccccc1)NC(=O)c1ccccc1	79µM*	13µM*	-14%	?	2%
Oc1ccc(/C=N/N=C/c2ccc(O)cc2)cc1	-9%	20%	7%	-1%	0%
Cc1cc(NC(=O)c2ccc(S(=O)(=O)N3CCc4ccccc43)cc2)no1	-20%	?	-4%	-2%[60.1 µM]	50µM*
O=C(Cn1ncn2c(cc3ccccc32)c1=O)NCc1ccco1	89µM*	?	-36%[57.1 µM]	3%[60.1 µM]	50µM*
O=C1/C(=C\c2ccc(Br)o2)Cc2ccccc21	?	?	-35%[57.1 µM]	-9%	40µM*
O=C1c2ccccc2C(=O)N1CCCC[C@]12Cc3ccccc3C(O1)c1c(c3ccccc3oc1=O)O2	.	.	.	.	-13%[22.9 µM]
COc1ccc(CN2C=C3C(=O)C(C)(OC(=O)C4CCCC4)C(=O)C=C3C=C2c2ccsc2)cc1 (stereo unspecified)	4%	-4%	-2%	-34%	-17%
C=CS(=O)(=O)c1ccc(Oc2ccc(S(=O)(=O)C=C)cc2)cc1	?	10µM*	?	-3%	16%
CCCCCCCCCCN(CCCCCCCCCC)c1ccc(/C=C/c2ccnc3ccccc23)cc1	.	-4%	.	7%	.
CCC(NC(=O)Nc1cc(OC)ccc1OC)c1c(-n2cccc2)sc2c1CCN(CC)C2 (stereo unspecified)	-2%	6%	.	-10%	?
COc1cc(CO)cc(Br)c1OCC(=O)O	0%	-4%	-4%	13%	20%
CN(C)c1c(Cl)cc(/C=C/c2ccnc3ccccc23)cc1Br	.	?	.	-3%	.
Cc1cc(C)cc(OCc2ccc(C(=O)O)o2)c1	-9%	-2%	-6%	4%	1%
Cn1cc(C(c2ccccc2OCC(=O)O)c2cn(C)c3ccccc23)c2ccccc21	1%	82%	79µM*	-13%	-3%
CCOc1cc(/C=C2\COc3ccccc3C2=O)cc(Br)c1OCC(=O)N(C)C	?	18µM*	-26%	1%	-25%
COC(=O)/C=C1/SC(=Nc2ccc(Cl)c(Cl)c2)NC1=O	79µM*	-26%	-10%[11.6 µM]	-10%	24%
Cc1ccc(C)c(/C(O)=C2/C(=O)C(=O)N(CCN3CCOCC3)C2c2ccco2)c1 (stereo unspecified)	22µM*	?	-32%	?	7.1µM*
SMILES	POLH inh	POLI inh	WRN helicase inh	POLK inh	POLB inh
CCOc1cc(CNc2cccc3ccccc23)cc(Br)c1OCC(=O)NC(C)(C)C	-18%	46%	-9%	-8%	79µM*
NCCc1cnc(-c2cccc(C(F)(F)F)c2)[nH]1	.	.	.	16%[60.1 µM]	.
Nc1c(C(=O)NCCc2ccccc2)nnn1CC(=O)Nc1ccc(Cl)cc1	-7%	79µM*	.	-28%	?
Cc1ccc(S(=O)(=O)c2cn(CC(=O)Nc3ccc4c(c3)OCO4)c3ccc(F)cc3c2=O)cc1	-9%	34%	.	-4%	14%
Cc1ccc(NC(=O)Cn2cncc2-c2ccc([N+](=O)[O-])cc2)cc1C	?	?	-20%	-9%	35µM*
Nn1cnnc1N/N=C/c1ccc(Cl)cc1Cl	-8%	11µM*	6%	1%	-3%
CCN(c1ccc(OC)cc1)S(=O)(=O)c1ccc2[nH]c3c(c2c1)CCCCC3	-10%	79µM*	.	-16%	20%
CCOc1cc(/C=C2/C(=N)N3N=C(C)SC3=NC2=O)ccc1OS(=O)(=O)c1ccc(C)cc1	?	?	-28%	-19%	-27%
CCOC(=O)N1CCN(c2cc(NCCC(=O)O)c3c4c(onc24)-c2ccccc2C3=O)CC1	3.2µM*	?	-19%[57.1 µM]	18µM*	25µM*
O=C(COC(=O)c1ccc(S(=O)(=O)NCc2ccco2)cc1)NCC1CCCCC1	?	?	?	-31%	35µM*
O=C(N/N=C/c1cccc(Br)c1)c1ccc(Br)cc1	-5%	?	-22%	-21%	10µM*
Cc1ccc(C)c(Nc2nc(NCc3ccco3)nc3nccnc23)c1	.	36%	.	7%	.
CCCSc1nc2sc3c(c2c(=O)[nH]1)CCN(Cc1ccccc1)C3	?	12%	-5%	-15%	40µM*
Cc1cc(C)c2oc(-c3cccc(NC(=O)c4ccco4)c3)nc2c1	-9%	?	.	-13%	0%
CC(C)=CNNC(=O)c1ccc(O)cc1	.	1%	.	-13%	.
O=C(C[n+]1csc2ccccc21)c1ccc(I)cc1	.	-6%	.	-6%	.
CCSC(=O)N1CCN(/[N+]([O-])=N/Oc2ccc([N+](=O)[O-])cc2[N+](=O)[O-])CC1	.	?	.	1%	.
CCN(CC(=O)Nc1ccc(NC(C)=O)cc1)C(=O)c1cccc(-n2cccc2)c1	?	56µM*	-29%	-42%	.
O=C(CSCc1c(F)cccc1Cl)NCCSCc1ccco1	1%	-16%	-12%	-25%	25µM*
O=S(=O)(c1ccc(-c2ccon2)s1)N1CCCC1	-16%	45%	4%	2%	5%
Cc1ccc(S(=O)(=O)N2CCN(c3nc(-c4cncs4)nc4ccccc34)CC2)cc1	.	-2%	.	-1%	.
CCCCN1CCCc2cc(CN(CCCN3CCOCC3)C(=O)Nc3ccc(CC)cc3)ccc21	-20%	5%	.	-13%[60.1 µM]	-25%
CC(=O)N(C(C)=O)N1C(=O)/C(=C/c2ccc(Cl)cc2)SC1=S	28µM*	25µM*	?	-34%	?
COCCNC(=S)Nc1ccc(Cl)c(Cl)c1	-20%	13%	-15%	-10%	-2%
CN(C(=S)NC(=O)c1ccc(Cl)cc1)C1CCCCC1	?	?	-28%	-43%	11µM*

Bioassay records: PubChem BioAssay, National Center for Advancing Translational Sciences (NCATS)
